FBPA Giardia inh: qHTS Assay for Inhibitors of Fructose-1,6-bisphosphate Aldolase from Giardia Lamblia | A8B2U2 | purified Giardia FBPA | Potency, µM (series often up to 59.6 µM), inactives show at the top dose activity, negative = inhibition, hits mostly inhibitors | actives 0.71% (n = 290,000) | AID 2451, 2010; note: potency is the fitted concentration of half-maximal effect; nearly all actives have a fitted effect of over 55% in size
Target sequence (A8B2U2 whole entry, looked up): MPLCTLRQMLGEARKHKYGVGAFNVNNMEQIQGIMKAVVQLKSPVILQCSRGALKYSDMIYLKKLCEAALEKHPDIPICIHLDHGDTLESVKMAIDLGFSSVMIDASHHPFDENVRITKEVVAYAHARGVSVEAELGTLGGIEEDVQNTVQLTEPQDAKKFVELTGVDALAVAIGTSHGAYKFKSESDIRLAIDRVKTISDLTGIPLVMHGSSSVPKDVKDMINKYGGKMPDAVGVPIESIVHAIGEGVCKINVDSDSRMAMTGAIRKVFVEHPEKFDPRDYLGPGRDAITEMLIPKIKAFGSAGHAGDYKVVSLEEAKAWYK
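40 nM FBPA preincubated 10 min at RT with compound (up to 57.5 uM final), then substrate plus GAPDH/TPI/NAD/arsenate coupling and diaphorase/resazurin added. Fluorescence read after 20 min at RT, 525/598 nm.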
Pf growth 48h: Primary qHTS for delayed death inhibitors of the malarial parasite plastid, 48 hour incubation. P. falciparum luciferase growth in erythrocytes, 48 h. Potency, µM (top dose mostly 28.7 µM), inactives show top-dose activity change, negative = inhibition, usual class: inhibitors. actives 5.9% (n = 310,000); note: potency is the fitted concentration of half-maximal effect
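A one-generation exposure of luciferase-tagged malaria parasites in RPMI 1640/Albumax erythrocyte culture, 37 C and 5% CO2. Inhibition is inferred from decreased luminescence after adding detection reagent.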
Pf growth 96h: Primary qHTS for delayed death inhibitors of the malarial parasite plastid, 96 hour incubation. Potency, µM (series often up to 28.7 µM), for the others: at the top dose activity change, negative = inhibition, usual class: inhibitors. actives 6.9% (n = 320,000). P. falciparum luciferase reporter growth, 96 h; note: potency is the fitted concentration of half-maximal effect
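Erythrocytes infected with luciferase-expressing P. falciparum were dispensed at 2% hematocrit and 0.05% parasitemia (final), then incubated with compounds 96 hours at 37 C in 5% CO2. Luminescence after detection reagent addition reported growth.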
HCMV antiviral: qHTS Assay for inhibitors of the human cytomegalovirus (HCMV); activity change, negative = inhibition, % at 57.5 µM; AID 1259415, 2018; HFF cells, HCMV-luciferase reporter, 72 h; stronger effect = lower value; actives 4.5% (n = 410,000); in the data active = activity change below about -60%; inconclusive = no clear call, values can overlap the other calls; inactive = above about -39%
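Inhibition of viral replication was scored as loss of reporter luminescence in HFFs infected with HCMV-luciferase (MOI 1 PFU/cell) for 72 h; compounds tested at 2 doses, normalized to buffer and Salinomycin controls.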
Sm TGR block: qHTS Assay for the Inhibitors of Schistosoma Mansoni Peroxiredoxins; Schistosoma mansoni thioredoxin glutathione reductase (TGR), Q962Y6; purified TGR, DTNB reduction, TNB absorbance 405 nm; Potency, µM (series often up to 114 µM), inactives show at the highest dose activity change, negative = inhibition, usual class: inhibitors; actives 3% (n = 360,000); note: potency is the fitted concentration of half-maximal effect; nearly all actives have a fitted effect of over 60% in size
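First, TGR (20 nM dispensed) and NADPH were mixed with compound. Second, a 15 min room-temperature incubation followed. Third, further NADPH and then DTNB were added to start the reaction. Finally, TNB absorbance was monitored kinetically.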
* = called active by the depositor; u = inconclusive; x = no result shown; [ ] = remark or other dose. This is a sample that favours compounds with a hit; in the whole collection about 14% have one here. Unless noted, calls come from the whole dose curve; as a rule, active = well fitted curve in the direction sought with a large enough effect; inconclusive = small, poorly fitted or top-dose-only effect, or another doubt; inactive = no such curve, though single readings can be large; an effect the other way counts as inactive or inconclusive. % is set by controls: 0 for no effect and ±100 for the full control effect.

SMILES	FBPA Giardia inh	Pf growth 48h	Pf growth 96h	HCMV antiviral	Sm TGR block
Cc1ccc(CNC(=O)COc2ccccc2-c2ccccc2)cc1	4%	-14%	10µM*	u	-2%
CC(C)c1c(O)ccc2c1CCC1[C@@](C)(C=O)CCC[C@@]21C (some centres undefined)	-16%	x	x	x	x
CN(C)C(CNc1ccc(S(C)(=O)=O)cc1[N+](=O)[O-])Cc1ccccc1 (centres undefined)	9%	u	u	-35	3%
Cc1cccc(-n2ncc3c(NCc4ccco4)ncnc32)c1	-8%	313%	335%	119	45µM*
O=C(COc1ccc(Cl)cc1)N(Cc1ccccc1)c1nc(-c2ccccc2)cs1	4%	1.5µM*	30%	15	10%
O=C1[C@@H]2[C@H]3C(=CC[C@@H]2C(=O)N1Cc1ccccc1)C1(OCCCO1)[C@H]1O[C@@H]1[C@H]3O	-9%[12.9 µM]	x	x	x	x
O=C(Cc1cccc2ccccc12)N/N=C/c1ccc(Sc2cccc3cccnc23)o1	-6%	x	6.6µM*	-39	-32%
Cc1ccc(NC(=O)CCNS(=O)(=O)c2ccc3[nH]c(=O)oc3c2)c(C)c1	u	6%	-8%	-26	0%
COc1cc(OC)cc(C(=O)NCC(=O)OCC(=O)N2c3ccccc3NC(=O)C2(C)C)c1	5%	18%	35%	-98*	-2%
Nc1nc(C2CC2)c(Sc2sc(N)nc2C2CC2)s1	-17%	27%	u	-72*	4%
COc1ccccc1NC(=S)N(Cc1cccnc1)Cc1ccco1	5%	12µM*	-1%	1	-23%
O=C(Cn1ncc2c1-c1ccccc1OC2)N(Cc1ccco1)C1CCCCC1	6%	x	u	7	u
CN=c1scc(-c2ccc(F)cc2)n1/N=C/c1ccc(O)c(O)c1	u	-52%	u	-67*	11µM*
COc1ccc(Cl)cc1N1C(=O)/C(=C\c2sccc2C)N=C1SCC(=O)NC1CC1	-9%	x	9.3µM*	-33	-9%
COc1ccc(CNS(=O)(=O)c2ccc(-c3ccc(=O)[nH]n3)o2)cc1	x	36%	-8%	-40	89µM*
CCCCC(=O)NC(=S)Nc1ccc(Cl)c(C(=O)O)c1	3%	16%	-18%	u	0%[57.1 µM]
COc1cc(NC(=O)CC2C(=O)N(c3cccc(C)c3)C(=O)N2Cc2ccco2)cc(OC)c1 (centres undefined)	x	x	x	-32	50µM*
CCOc1nc2c(c(-c3cccs3)c1C#N)Cc1ccccc1-2	4%	4%	11%	21	16%
CCCCC(C(=O)OCC)C(N)Cc1ccc(F)cc1 (centres undefined)	-4%	u	45%	7	-8%
c1ccc(Nc2nnc(-c3ccc4c(c3)OCO4)o2)cc1	x	x	x	-40	x
COc1ccc(CCNC(=O)CC2(CC3=NS(=O)(=O)c4ccccc4N3)CCCC2)cc1OC	x	u	10%	-8	-17%
O=C1[C@H]2[C@@H](c3ccc(F)cc3)N3C(=O)N(c4ccccc4)C(=O)[C@@]3(Cc3ccc(Cl)cc3)[C@H]2C(=O)N1C1CCCCC1	-3%	u	u	-15	-22%
CC(=O)CCN1CCOCC1	-14%	x	34%	58	u
O=c1c(-c2ccc(F)cc2)nc2cnc(N3CCNCC3)nc2n1C1CC1	1%	x	x	x	x
Cc1cc(C)cc(OCCCn2ccnc2)c1	-9%	-10%	4.7µM*	4	0%
SMILES	FBPA Giardia inh	Pf growth 48h	Pf growth 96h	HCMV antiviral	Sm TGR block
Cc1cccc(Cl)c1NC(=S)N1CCN(c2ccc([N+](=O)[O-])cn2)CC1	-7%	1.7µM*	1.7µM*	-14	8%
Cc1ccc(NC(=O)c2ccc(S(=O)(=O)N3CCC(C)CC3)cc2)cc1	5%	10µM*	x	-22	3%
CCCN(CCC)C(=O)c1cc2c(=O)n3cccc(C)c3nc2n1C	x	x	x	-30	u
Cc1nc(Cc2nnc(SCC(=O)N3CC(=O)Nc4ccccc43)o2)cs1	x	x	x	-7	x
CCCC(=O)OCc1cnc(C)c2oc(=O)c(C(=O)Nc3ccc(F)cc3C)cc12	x	x	x	8	1%
O=C(N/N=C1\CC2CC=CC12)c1ccc(Br)cc1 (centres undefined)	-7%	12%	-3%	42	-4%
Cc1c(C(=O)N2CCC(c3nc4ccccc4s3)CC2)oc2ccc(Cl)cc12	x	x	x	8	0%
Cc1cccc(N2C(=O)C(Cl)=C(Nc3c(C)n(C)n(-c4ccccc4)c3=O)C2=O)c1C	-26%	x	-15%	u	8.9µM*
NC(=NC1C2CC3CC(C2)CC1C3)Nc1ccc(I)cc1 (centres undefined)	1%	x	x	x	x
COC(=O)C1=C(C)N(Cc2ccccc2)C(=NCc2cccc(C(F)(F)F)c2)N[C@H]1c1cccc(C(F)(F)F)c1	19%	u	7%	x	9%
O=C(Cn1ncc2c1-c1ccccc1OC2)N1CCN(c2ccccc2)CC1	x	x	x	-17	4%
O=C(/C=C/c1ccc(-c2ccc(F)cc2)o1)N1CCCC1	3%	343%	53%	48	35µM*
CCCN=C(N)NCCC[C@H](N)C(=O)O	0%	x	x	x	x
CCOc1ccc(OCc2ccc(C(=O)NCC3CCCO3)o2)cc1 (centres undefined)	2%	-9%	x	62	-10%
C#CCOCCOCCOCCNc1nc(N2CCOCC2)nc(N2CCN(C(=O)CCCCCCCCCCNC(=O)[C@@H](CCSC)n3cc(CCO)nn3)CC2)n1	x	0.66µM*	u	-35	-19%
CCOc1ccc(/C=N/N2C(C)CCCC2C)cc1OC (centres undefined)	9%	x	10µM*	26	25%
Cc1cc2[nH]c3ccccc3c2c(C)n1	4%	6.6µM*	2.1µM*	-98*	-2%
O=c1cc(N2CCCCC2)c(-c2ccccc2)n[nH]1	2%	-17%	9%	-39	1%
Cc1n(CC(O)COCc2ccccc2)c2ccccc2[n+]1C (centres undefined)	-1%	9.3µM*	3.3µM*	26	-3%
CCCCN(CC)CCCNC(=S)Nc1ccc2nc(N3CCN(CC)CC3)cc(C)c2c1	-1%	2.9µM*	43%	-29	-28%
O=C(Nc1nnc(-c2ccccc2Cl)s1)c1ccccc1F	5%	4%	-21%	13	28µM*
CC(C)c1ccc(Nc2c(-c3ccccn3)nc3ccccn23)cc1	x	x	x	-87*	-4%
CN(C(=O)CSc1nc2ccc(NC(=O)COc3ccc(F)cc3)cc2s1)c1ccccc1	x	x	x	-70*	-2%
C=C1C[C@]23CC[C@H]4C(CO)(CO)C[C@@H](O)C[C@@]4(C)[C@@H]2CC[C@H]1C3	4%	x	x	x	x
COc1ccc(C[C@H]2CN3C(=NC[C@@H]3C(C)C)N2C[C@H](C)NC(=O)c2ccc(C)c(Br)c2)cc1	3%	u	2.9µM*	-37	15%
COc1cccc(/C=C2\N=C(C3CCCCC3)OC2=O)c1OC	4%	12%	u	32	u
COc1ccc(-c2cc(C(F)(F)F)nc(SCC(=O)NCc3ccco3)n2)cc1OC	2%	u	u	36	45µM*

Screening results as filed in PubChem.
